pCIP destab – compounds decreasing mouse p/CIP protein stability | Q05BA5 | F442A p/CIP-EGFP cells, EGFP fluorescence, 16 h | decrease of EGFP signal, % at 10 µM | 290,000 tested, 0.01% active | AID 1984;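 active = EGFP signal decrease of at least 30% at 10 µM or well 3 SD below plate mean, unless failing retest; inactive = the rest, including hits failing retest or dose response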
NR3A LBD binder – modulators (binders) of human NR3A ligand-binding domain | Tm shift relative to glycine control, % at 25 µM | 340,000 tested, 2.5% active | NR3A LBD differential scanning fluorimetry, Tm shift; 0% = protein alone, 100% = glycine-bound protein | AID 1259313;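 active = melting temperature shift of at least 10% of the positive control shift, at one fixed dose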
FAS-TE inh – inhibitors of human fatty acid synthase thioesterase domain | recombinant FAS-TE, OMFH fluorogenic substrate, fluorescence endpoint | P49327 | inhibition, % at 15 µM | 360,000 tested, 0.67% active;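 active = compounds whose normalised, plate-corrected inhibition of enzyme fluorescence in the single-dose primary screen is 50% or more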
MPTP inh – inhibitors of mitochondrial permeability transition pore; inhibition, % at 10 µM; isolated mouse mitochondria, Ca2+ swelling absorbance, 30 min; 360,000 tested, 1.4% active;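 active = inhibition of 50% or more, scaled per plate between neutral and stimulator controls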
beta cell repl – induces beta-cell replication in MIN6 cells; MIN6 cells proliferation, ATPlite luminescence, 48 h; cells starved in 0.2% serum; 100% = growth in 10% serum; proliferation, % at 10 µM; 330,000 tested, 0.29% active;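 active = compounds whose signal lies at least 3.5 SD above the mean of all wells on their plate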
FAS-TE conf – confirmation of human fatty acid synthase thioesterase inhibitors. shares compounds with FAS-TE inh. recombinant FAS-TE, OMFH fluorogenic substrate, fluorescence. inhibition, % at 15 µM. 2,300 tested, 45% active. AID 624325;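 active = compounds inhibiting the enzyme by at least 50% at 15 µM in any one of the replicates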
Large screens that a line does not name were inactive (follow-up assays come after a bar, where shown). The list is not random: actives were taken first. Their share in the collection is about 4.1%.

O=C(NCCc1ccccc1)C(c1cccs1)N(C(=O)CCl)c1ccc(Cl)cc1 (stereo not given)	FAS-TE inh 55.7 | FAS-TE conf 54.3
COc1ccc(CNC(=O)/C=C/c2cc([N+](=O)[O-])ccc2OC(F)F)cc1OC	FAS-TE inh 75 | FAS-TE conf 78
COC(=O)c1ccc(CNC(=O)/C=C/c2cc([N+](=O)[O-])ccc2OC(F)F)cc1	FAS-TE inh 83 | FAS-TE conf 81
CC(C)(C)N1C(=O)[C@H]2[C@@H](c3ccc(Br)cc3)N3C(=O)N(c4ccc(Br)cc4)C(=O)[C@@]3(Cc3ccccc3)[C@H]2C1=O	FAS-TE inh 91 | FAS-TE conf 51
C=C[C@@H]1c2cc(C)ccc2N(S(=O)(=O)c2ccc(C)cc2)[C@H](c2ccc(OC(C)=O)cc2)C1(C#N)C#N	FAS-TE inh 52 (no result: pCIP destab) | FAS-TE conf inactive
N#Cc1ccc(CSc2ccc(S(=O)(=O)N3CCCC3)cn2)cc1	FAS-TE inh 64 (no result: pCIP destab) | FAS-TE conf 64
COc1ccc(C)cc1NC(=O)C(Sc1nnc(Nc2cc(C)ccc2OC)s1)c1ccccc1 (stereo not given)	none
CCOC(=O)c1cc2sccc2n1CC(=O)C(C)(C)C	none
O=C(c1cccc([N+](=O)[O-])c1)N1CCN(c2ccccn2)CC1	none
O=S(=O)(c1cc(Cl)ccc1Cl)N1CC2CCCN2c2ccc(C(F)(F)F)cc21 (stereo not given)	none
O=C(NCCOc1ccccc1)c1cc([N+](=O)[O-])ccc1N1CCOCC1	FAS-TE inh 57.0 (no result: pCIP destab) | FAS-TE conf inactive
CCCN(CC(=O)Nc1ccc(F)c(F)c1F)CC(=O)Nc1c(Cl)cccc1Cl	none
CC(=O)NCCC(=O)Nc1cc(S(=O)(=O)Nc2ccc(Cl)cc2)ccc1N1CCCC1	none
O=C(CCNC(=O)c1ccc([N+](=O)[O-])cc1)NCCC1=CCCCC1	FAS-TE inh 75.5 (no result: pCIP destab) | FAS-TE conf 83.3
CCCCc1c(-c2ccccc2OC)ncn1CCc1ccc(Cl)cc1	none (no result: pCIP destab, NR3A LBD binder, beta cell repl)
O=C(COC(=O)c1cc([N+](=O)[O-])ccc1N1CCOCC1)Nc1ccccc1OC(F)F	FAS-TE inh 74 (no result: pCIP destab) | FAS-TE conf 79
CC(=O)Nc1ccc2sn(-c3ccccc3)c(=O)c2c1	none (no result: pCIP destab, NR3A LBD binder, beta cell repl)
Cc1cccc(N=C2NN=C(c3ccc4c(c3)OCCO4)CS2)c1	none
CCCN(CC(=O)Nc1ccc(F)c(F)c1F)C(=O)c1cc([N+](=O)[O-])ccc1N1CCOCC1	FAS-TE inh 54 (no result: pCIP destab) | FAS-TE conf 52
O=C(Nc1cccc([N+](=O)[O-])c1)c1ccccc1	none
CNC(=S)N/N=C/c1ccc(-c2cccc(C(=O)O)c2)o1	none
CN1CCN(c2ccc(-c3cccc4nccn34)cn2)CC1	none (no result: pCIP destab, NR3A LBD binder, beta cell repl)
COc1cccc(NC(=O)CN2C(=O)CSc3ccc(S(=O)(=O)N4CCC(C)CC4)cc32)c1	FAS-TE inh 65 | FAS-TE conf 72
COc1ccc2[nH]c(C)c(C(=O)CN(C)CC3OCCO3)c2c1	none (no result: FAS-TE inh, MPTP inh)
Cc1ccc([N+](=O)[O-])cc1NC(=O)c1ccc(CSc2ccccc2)cc1	none
CCN1C(=O)CS/C1=N\S(=O)(=O)c1ccc(Cl)cc1	none
COc1ccc([C@@H]2[C@@H]3C(=O)N(C(C)(C)C)C(=O)[C@@H]3[C@]3(Cc4ccc(Cl)cc4)C(=O)N(c4ccc(Br)cc4)C(=O)N23)cc1	FAS-TE inh 88 | FAS-TE conf 55
COc1cc(Cl)ccc1OC1(C)CCN(Cc2c(F)cccc2F)C1 (stereo not given)	none (no result: pCIP destab, NR3A LBD binder, beta cell repl)
COc1cc(/C=N/NC(=O)c2cncc(Br)c2)cc([N+](=O)[O-])c1O	FAS-TE inh 58 | FAS-TE conf 70
CCC(CC)C(=O)N(C)c1c(C)nc2c(OCc3ccccc3C(=O)OC)cccn12	none (no result: pCIP destab, NR3A LBD binder, beta cell repl)
COc1ccc(C(c2nnnn2-c2ccc3c(c2)OCCO3)N2CCN(C/C=C/c3ccccc3)CC2)cc1 (stereo not given)	none (no result: pCIP destab, NR3A LBD binder, beta cell repl)
CCCCc1nc2ccccc2c(=O)n1NC(=O)c1c(O)c2c(n(CC(C)C)c1=O)CCCC2	none (no result: beta cell repl)
COC(=O)C1=C(C(=O)OC)[C@]2([C@H]3CCCCN[C@@H](Cc4ccccc4)C(=O)N3Cc3ccccc3)C=C[C@H]1O2	FAS-TE inh 75 (no result: pCIP destab) | FAS-TE conf inactive
Cc1cc(C)c2c(C)c(C(=O)Nc3c(C)n(C)n(-c4ccccc4)c3=O)oc2c1	none
CC(N)c1csc(Nc2cc(Oc3ccccc3)ncn2)n1 (stereo not given)	none (no result: pCIP destab, NR3A LBD binder, beta cell repl)
CCOC(=O)[C@]12CCCC=C1N(Cc1ccccc1)C(=O)[C@H](CC(=O)N1CCCC1)C2	none (no result: pCIP destab, NR3A LBD binder, FAS-TE inh, beta cell repl)
Cc1cccc(N2C(=O)N3[C@H](c4ccc(Br)cc4)[C@@H]4C(=O)N(C(C)(C)C)C(=O)[C@@H]4[C@]3(Cc3ccc(Cl)cc3)C2=O)c1	FAS-TE inh 89 | FAS-TE conf inactive
CCOC1=C2[C@H](c3ccccc3)N(S(=O)(=O)c3ccc(C)cc3)C(C(C)(C)C)[C@H]2C(C#N)(C#N)C(C#N)(C#N)C1 (stereo not given in full)	FAS-TE inh 78 (no result: pCIP destab, NR3A LBD binder, beta cell repl) | FAS-TE conf inactive
O=C(/C=C/c1cc([N+](=O)[O-])ccc1OC(F)F)NCc1ccc(Cl)cc1	FAS-TE inh 80 | FAS-TE conf 88
Cc1sc2ncnc(N3CCC(C(=O)Nc4sc5c(c4C(N)=O)CCC(C)C5)CC3)c2c1C (stereo not given)	FAS-TE inh 66.0 (no result: pCIP destab) | FAS-TE conf inactive
COc1ccc(NC(=O)C(c2ccccc2F)n2c(=O)c(-c3cc4ccccc4[nH]3)nc3ccccc32)cc1 (stereo not given)	none (no result: pCIP destab, NR3A LBD binder, FAS-TE inh, beta cell repl)
O=C(COC(=O)CNC(=O)c1ccccc1)Nc1ccc(S(=O)(=O)N2CCCC2)cc1	none
C[C@]12C(=O)N(c3ccc(F)cc3)C(=O)N1[C@H]1c3ccccc3OC[C@@H]1[C@H]2c1ccccc1	FAS-TE inh 89 (no result: pCIP destab) | FAS-TE conf inactive
COc1ccc(N2C(=O)N3[C@H](c4ccc(Cl)cc4)[C@@H]4C(=O)N(C5CCCCC5)C(=O)[C@@H]4[C@]3(Cc3ccc(Cl)cc3)C2=O)cc1	FAS-TE inh 88 | FAS-TE conf inactive
O=C(O)/C(=C/c1ccc(Cl)c([N+](=O)[O-])c1)c1ccc(S(=O)(=O)N2CCCCC2)s1	FAS-TE inh 56 (no result: pCIP destab, beta cell repl) | FAS-TE conf 53
O=C(NC(=S)Nc1ccccc1)c1cc([N+](=O)[O-])ccc1N1CCOCC1	FAS-TE inh 57.7 | FAS-TE conf 51.0
CN(Cc1ccccc1)C(=O)Cn1nnc(-c2ccccc2)c1COc1ccccc1	none (no result: pCIP destab, NR3A LBD binder, beta cell repl)
O=S(=O)(Nc1cccc(-c2ccc(N3CCCCCC3)nn2)c1)c1cccc(F)c1	FAS-TE inh 61 | FAS-TE conf inactive

Compound activity (PubChem)
